Screens as filed in PubChem.
NPC1 prom act = qHTS Assay for NPC1 Promoter Activators. 320,000 tested, 2.4% active. Potency, µM (titrated, usually from 9.22 µM), without a hit: top-dose activation, usual class: activators. Huh7 NPC1 promoter luciferase reporter, 24 h. AID 485313, 2010; further: % of control where 0% means no effect; nearly all actives have a fitted effect of over 60% in size
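Readout is luciferase luminescence, reflecting NPC1 promoter activation in stably transfected Huh7 cells after 24 h compound exposure at 37 °C in reduced-serum medium with 10% FBS.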
SMN2 splice up = qHTS Assay for Enhancers of SMN2 Splice Variant Expression; 210,000 tested, 2.8% active; Potency, µM (titrated, usually from 46.1 µM), without a hit: at the highest dose activity change, positive = activation, actives largely listed as activators; HEK293 SMN2-luciferase splicing reporter, luminescence, 30-36 h; further: % of control where 0% means no effect; nearly all actives have a fitted effect of over 55% in size
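qHTS luciferase splicing reporter: luminescence rises when SMN2 exon 7 is included in transfected HEK293 cells. Compound exposure lasted 30-36 h at 37C, with 4.5 mM final sodium butyrate as control, followed by a ONE-Glo read.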
ELG1 genotox = qHTS screen for small molecules that induce genotoxicity in human embryonic kidney (HEK293T) cells expressing luciferase-tagged ELG1 | HEK293T ELG1-luciferase reporter, luminescence, 16 h | Potency, µM (highest dose often 46 µM), without a hit: at the highest dose activity change, positive = activation, hits mostly activators | 330,000 tested, 1.3% active; further: % of control where 0% means no effect; nearly all actives have a fitted effect of over 60% in size
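Step 1: seed 2,000 HEK293T ELG1-luciferase cells per well. Step 2: add compound or DMSO, incubate 16 hr at 37 °C. Step 3: ONE-Glo, 30 min at room temperature, read luminescence.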
FLuc counter = qHTS profiling assay for firefly luciferase inhibitor/activator using purifed enzyme and Km concentrations of substrates (counterscreen for miR-21 project); Luciferin 4-monooxygenase (Photinus pyralis), P08659; purified FLuc, Km substrates, luminescence inhibition; Potency, µM (highest dose often 57.5 µM), for the others: at the top dose activity change, negative = inhibition, most hits filed as inhibitors; 360,000 tested, 6.9% active; AID 588342, 2011;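 further: plate controls were vehicle for no effect and reference inhibitor for full effect; nearly all actives have a fitted effect of over 55% in size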
Target sequence (P08659 whole entry, looked up): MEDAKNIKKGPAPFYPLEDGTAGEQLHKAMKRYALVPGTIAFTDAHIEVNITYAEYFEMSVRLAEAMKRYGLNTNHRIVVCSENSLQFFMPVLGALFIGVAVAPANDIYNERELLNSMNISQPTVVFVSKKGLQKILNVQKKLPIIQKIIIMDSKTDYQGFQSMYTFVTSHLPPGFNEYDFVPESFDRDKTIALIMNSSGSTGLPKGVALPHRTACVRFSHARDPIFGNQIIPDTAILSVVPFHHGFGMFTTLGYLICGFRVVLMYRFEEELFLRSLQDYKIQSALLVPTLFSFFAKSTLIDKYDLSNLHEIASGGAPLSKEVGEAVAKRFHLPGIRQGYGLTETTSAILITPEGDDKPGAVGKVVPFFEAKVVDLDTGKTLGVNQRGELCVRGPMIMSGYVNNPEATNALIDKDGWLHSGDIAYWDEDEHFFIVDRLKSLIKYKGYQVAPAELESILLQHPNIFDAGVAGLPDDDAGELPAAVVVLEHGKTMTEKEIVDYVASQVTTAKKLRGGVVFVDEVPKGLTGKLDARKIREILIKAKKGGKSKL
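Biochemical qHTS of compounds, final roughly 60 µM downward over six points, against 10 nM purified firefly luciferase using Km concentrations of substrates (10 uM D-luciferin, 10 uM ATP) in Tris acetate pH 7.5 buffer; luminescence output.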
Rab9 prom act = qHTS Assay for Rab9 Promoter Activators. Potency, µM (series often up to 9.22 µM), without a hit: at the top dose activation, negative = inhibition, actives largely listed as activators. Huh7 Rab9 promoter-luciferase reporter, luminescence, 24 h. AID 485297, 2010. 320,000 tested, 2.8% active; further: % of control where 0% means no effect; nearly all actives have a fitted effect of over 60% in size
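Huh7 reporter line, Rab9 promoter upstream of luciferase. Compound exposure 24 h at 37 °C in reduced-serum medium with 10% FBS. Read-out: luminescence.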
p53 reactivator = qHTS assay for re-activators of p53 using a Luc reporter | H1299 p53-A138V BP100-luciferase reporter, luminescence, 24 h | Potency, µM (doses to about 92.2 µM), for inactives: at the top dose activity change, positive = activation, hits mostly activators | 320,000 tested, 0.063% active | AID 504706, 2011; further: % of control where 0% means no effect; nearly all actives have a fitted effect of over 45% in size
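H1299 (p53-null), stable ts p53-A138V + BP100-Luc; 1000 cells/well, Opti-MEM/10% FBS; cpd 4 pt, 1:5; 24 h, 37 deg C, 5% CO2; detection reagent 10 min RT; luminescence.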
* marks the source's active call; other numbers are inactive results; ? = inconclusive; nt = no result given. This is a sample that favours compounds with a hit; in the whole collection about 7.3% have one here. The call rests on the fitted dose curve; in most records, active means well fitted curve in the direction sought with a large enough effect; inconclusive means small, poorly fitted or top-dose-only effect, or another doubt; inactive means no such curve, though single readings can be large; an effect the other way counts as inactive or inconclusive. Potency means the concentration at half of the fitted maximal effect.

SMILES	NPC1 prom act	SMN2 splice up	ELG1 genotox	FLuc counter	Rab9 prom act	p53 reactivator
CCc1noc(C)c1C(=O)NCCc1ccccc1	?	nt	16µM*	?	?	?
O=C(NCC1CC1(Cl)Cl)Nc1ccc(Cl)c(Cl)c1 (configuration not stated)	?	nt	-4%	17µM*	?	?
CC1=NN(c2ccccc2)C(=O)/C1=C\c1sccc1C	-5%	nt	4%	7.6µM*	-2%	1%
COc1cccc(N2CCN(C(=O)c3cccc(NC(=O)c4nsc5ccccc45)c3)CC2)c1	nt	nt	nt	1.9µM*	nt	nt
COc1ccc(C(=O)N2CCC3(CC2)CN(CC(C)C)C3)cc1	nt	4%	nt	nt	nt	nt
O=C(CSc1nnc(NC(=O)c2cccc(F)c2)s1)NCC1CCCO1 (configuration not stated)	15%	nt	21%	6µM*	23%	20%
c1ccc(Nc2c(-c3c[nH]c4ccccc34)nc3ccccn23)cc1	nt	16µM*	nt	?	nt	nt
Cc1cc(C)n(-c2nc3ccccc3s2)n1	17%	nt	?	21µM*	27%	11%
COc1cc(/C=N/NC(=O)Nc2ccccc2)ccc1OC(C)=O	28%	?	?	11µM*	?	?
CCN(CC)c1ccc(-n2c(C)cc(C=O)c2C)cc1	-3%	-1%	-4%	-1%	-1%	-1%
O=C(/C=C/Nc1ccc(F)cc1F)c1cccs1	0.56µM*	0.4µM*	?	0.11µM*	2µM*	26%
COc1ccc(CNCc2c(C(=O)O)c(C)n(Cc3ccccc3C)c2C)cc1OC	nt	22%	nt	-1%	nt	nt
O=C(O)C1CCCCC1C(=O)Nc1ccc(-c2ccccc2)cc1 (configuration not stated)	18%	27%	?	17µM*	?	2%
CCCC(=O)c1cc(F)c(N2CCOCC2)cc1C	6%	-8%	13%	-12%	2%	5%
Cc1csc(=NC(=O)c2ccccc2)n1Cc1ccco1	13%	-26%	1%	?	17%	-3%
Cc1cccc(C)c1NC(=O)c1ccc(-c2ccc(Cl)cc2Cl)o1	6%	-3%	-30%	-1%	-11%	10%
Clc1ccc(Cl)c(Cl)c1Cl	nt	-3%	nt	nt	nt	nt
CCOc1ccccc1NC(=O)Cn1c(=O)n(Cc2ccco2)c(=O)c2ccc(C(=O)NC3CCCC3)cc21	nt	6%	nt	-3%	nt	nt
CCS(=O)(=O)c1ccccc1C(=O)N(Cc1cccnc1)c1nc2cc(C)c(C)cc2s1	nt	nt	nt	21µM*	nt	nt
CC(C)Cn1c(N)c(C(=O)COC(=O)c2cnc(Cl)c(Cl)c2)c(=O)n(C)c1=O	2%	-21%	-1%	-2%	-3%	0%
Cc1ccc(C(=O)OCC(=O)N2CCCc3ccccc32)cc1C	1%	nt	1%	-11%	0%	7%
C/C1=C2N=C(/C=C3N=C(/C(C)=C4\[N-]C(C)(C5N=C1C(C)(CCC(=O)NCC(C)OP(=O)([O-])O[C@H]1C(O)C(n6cnc7cc(C)c(C)cc76)O[C@@H]1CO)C5CC(N)=O)C(C)(CC(N)=O)C4CCC(N)=O)C(C)(CC(N)=O)C\3CCC(N)=O)C(C)(C)C/2CCC(N)=O.[CH2-]C1OC(n2cnc3c(N)ncnc32)C(O)C1O.[Co] (some centres not stated)	nt	-41%	nt	nt	nt	nt
Cc1csc(NC(=O)CSc2nnc(-c3ccncc3)o2)n1	25%	3.2µM*	5%	-2%	?	17%
O=C(NC12CC3CC(CC(C3)C1)C2)c1ccc(COc2ccc(Cl)cc2[N+](=O)[O-])o1	-2%	-28%	-8%	-6%	-3%	2%
COc1ccc(NC(=O)Nc2ccccc2SC)cc1	?	13µM*	?	11µM*	?	6%
SMILES	NPC1 prom act	SMN2 splice up	ELG1 genotox	FLuc counter	Rab9 prom act	p53 reactivator
CC1(c2ccccc2)NC(=O)N(CC(=O)N2CCN(S(=O)(=O)c3c(F)cccc3F)CC2)C1=O (configuration not stated)	nt	nt	-1%	nt	nt	1%
COc1ccc(-n2cnc3cc(C(=O)N4CCOCC4)ccc32)cc1	24%	nt	?	?	?	?
Cc1ccccc1NC(=O)Cn1c(=O)n(CCC(=O)N2CCc3ccccc3C2)c(=O)c2ccccc21	nt	-1%	nt	-8%	nt	nt
C#CCOc1ccc(/C=C2/C(=O)N(c3cccc(C(=O)O)c3)N=C2C)cc1OC	-1%	nt	10%	12µM*	-1%	16%
Oc1ccc(/C=N/Nc2cc(N3CCCC3)nc(N3CCCC3)n2)cc1	-1%	-34%	-7%	-9%	1%	5%
Cc1cccc(C(=O)O/N=C(\N)c2ccc(Cl)cc2)c1	0.4µM*	nt	?	1.9µM*	1.8µM*	?
O=c1c(-c2ccc(O)cc2)coc2cc(O)ccc12	9.2µM*	13µM*	nt	nt	10µM*	nt
CCCCOc1ncnc2c1[nH]c1ccc(OC)cc12	0.56µM*	?	?	1.7µM*	1.4µM*	?
COC(=O)c1ccccc1Oc1ccc(NC(=O)c2ccco2)cc1	13%	nt	4%	?	1%	5%
CCC1=NN=C(c2ccc(F)cc2)C(c2c[nH]c3ccccc23)N1O (configuration not stated)	-1%	-15%	3%	?	-2%	?
Nn1c(SCC(=O)N2CCOCC2)nnc1C1CC1	1%	12%	0%	-1%	1%	7%
Cc1ccc(-c2nnc(N3CCCCCC3)c3ccccc23)cc1	15%	nt	1%	19µM*	9%	?
COc1ccc(NC(=O)c2ccc3[nH]c(C)c(C)c3c2)cc1	20%	nt	14%	13µM*	?	11%
O=S(=O)(NNc1ccc(Cl)nn1)c1ccc(F)cc1	5%	-5%	-2%	?	19%	16%
Cc1cc2c(s1)c1cnn(-c3ccccc3)c(=O)c1n2C	15%	nt	-1%	6.7µM*	?	-12%
CC(C)C(=O)Nc1ccc(-c2nc3cccnc3o2)cc1	0.56µM*	4.5µM*	?	2.7µM*	0.5µM*	16%
CCN1CCN(c2ccc(NC(=O)c3ccccc3F)cc2Cl)CC1	?	10µM*	?	?	?	18%
O=C(Nc1cccs1)Nc1ccc(F)cc1F	25%	10%	5%	?	?	?
O=C(N/N=C/C1CC=CCC1)c1ccc(O)cc1O (configuration not stated)	-1%	4%	0%	19µM*	3%	13%
COc1cc2c(cc1NC(=O)CSc1ccccn1)oc1ccccc12	?	4%	15%	?	?	9%
COc1ccc(C(=O)Nc2cccc(-c3csc(C)n3)c2)cc1S(=O)(=O)N1CCCC1	1%	nt	-5%	?	1%	-2%
